# Measurements taken from the supplement of paper PMC3334620.
# Whole data set: some 33,000 sequences, median “E-score (-0.5 to 0.5)” near -0.011, cut for the highest 2% near 0.28. The full list was thinned out, with the highest values kept by preference.
# Target: T1, Gcr1 (UniProt P07261)
# T1 sequence: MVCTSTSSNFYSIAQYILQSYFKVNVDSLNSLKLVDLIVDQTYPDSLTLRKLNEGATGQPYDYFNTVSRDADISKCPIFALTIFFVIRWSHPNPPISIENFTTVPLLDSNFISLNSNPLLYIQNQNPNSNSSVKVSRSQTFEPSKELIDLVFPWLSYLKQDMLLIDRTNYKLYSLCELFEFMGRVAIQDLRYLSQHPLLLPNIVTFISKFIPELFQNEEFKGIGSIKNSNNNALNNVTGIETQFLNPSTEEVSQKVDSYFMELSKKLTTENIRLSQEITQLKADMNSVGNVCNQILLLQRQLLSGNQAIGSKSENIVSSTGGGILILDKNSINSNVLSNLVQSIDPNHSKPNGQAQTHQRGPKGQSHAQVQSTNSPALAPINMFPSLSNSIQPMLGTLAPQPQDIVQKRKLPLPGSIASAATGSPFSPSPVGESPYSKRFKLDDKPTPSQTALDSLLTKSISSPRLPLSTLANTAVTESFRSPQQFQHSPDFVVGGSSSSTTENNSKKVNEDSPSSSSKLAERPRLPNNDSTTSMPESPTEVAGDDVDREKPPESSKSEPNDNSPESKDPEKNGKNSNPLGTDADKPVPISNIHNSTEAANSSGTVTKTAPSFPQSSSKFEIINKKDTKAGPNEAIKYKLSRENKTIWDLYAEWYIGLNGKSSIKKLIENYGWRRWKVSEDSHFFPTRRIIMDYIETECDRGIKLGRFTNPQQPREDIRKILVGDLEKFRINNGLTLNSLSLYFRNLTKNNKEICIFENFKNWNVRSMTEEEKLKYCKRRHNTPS
# Assay: PBM E-score (8-mer binding enrichment) (E-score (-0.5 to 0.5)); higher = stronger / more preferred TF binding
# Conditions: protein concentration: 100 nM; construct: GST-full length
# In short: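 Bound GST-tagged yeast transcription factors, applied at about 100-200 nM to double-stranded universal all-10-mer Agilent arrays, were detected with fluorescent anti-GST. Scans were normalised with masliner. A modified Wilcoxon-Mann-Whitney statistic, the E-score, was assigned to each ungapped eight-base word pooled with its reverse complement by the Universal PBM Analysis Suite.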
row,Sequence,PBM E-score
1,TTGAAAAA,0.0707
2,AAGTTCGA,0.0312
3,ACAGGCAG,0.252
4,CTGGAACC,0.375
5,AGCTGCCG,0.289
6,GACCATAC,0.159
7,AAAAGTGA,0.0915
8,GGTAGCAC,0.0683
9,ACAGATTC,0.176
10,CTGGATCC,0.346
11,CGGATCAG,0.11
12,GGGCACCA,0.364
13,GCTTCTCC,0.27
14,AAGGATGC,0.313
15,AGGCAACC,0.0186
16,AAGCTTCT,0.184
17,CACTCTGG,0.0408
18,ATTCTCGG,0.123
19,CCGAAGGC,-0.158
20,CGCTTTCA,-0.00233
21,AGTCCAAA,-0.0142
22,ATGAATCC,0.0178
23,CCGGCTGC,0.314

row,Sequence,PBM E-score
1,TCTGCCCA,-0.249
2,AATTCCAA,0.308
3,CCGCTCAG,0.0454
4,AGGGAACC,0.203
5,CAGCTGCA,-0.0536
6,ACAGCACA,-0.109
7,GGGGAACC,0.161
8,GCGCCCGC,0.315
9,CGACTGTC,-0.252
10,ACATTGCT,0.0699
11,CCGACCCA,-0.0324
12,ATGAAGCC,0.145
13,GAGCAGCC,0.217
14,GAGTGATA,-0.122
15,CGGCATAC,-0.113
16,AGCGTCCT,0.426
17,CAGCTTCC,0.457
18,GAGCACCC,0.329
19,ACTGATCA,-0.148
20,ATCCCCGA,0.0266
21,CGAGCCTC,-0.0914
22,CCGGAAGA,0.043
23,AAGGAAGA,-0.00011

row,Sequence,PBM E-score
1,TTGTGAAA,0.0169
2,GAGGGCGC,0.114
3,GCCCTGTA,0.0785
4,AACGCCGC,0.123
5,CTTCCAGA,0.341
6,GAGGACGC,0.289
7,CGATCTTA,-0.045
8,GGCATCTA,0.347
9,CGGGTTCC,0.411
10,GCAGGCCC,-0.133
11,AATAGAGT,0.0735
12,CACAGCTA,-0.0538
13,CCGGCTTA,-0.0254
14,TGCGTCCA,0.0639
15,CATGCTAC,-0.123
16,CACGAAGA,-0.098
17,TGGAGCCA,0.205
18,AGTGGCAC,0.15
19,CTAAAGAC,-0.0627
20,CGTGGGCC,-0.23
21,GGTGGGGA,0.345
22,GATGAGAA,-0.138
23,ATTCATAA,-0.0219

row,Sequence,PBM E-score
1,AGAACCTA,0.0206
2,CCCACTCC,0.0066
3,ATGTTGTA,0.104
4,AAAAGTAA,0.157
5,ACTGGATG,0.326
6,AGGAACCC,0.414
7,CCAGTTAG,0.0191
8,CATCCTGA,0.292
9,AAAATCCG,0.111
10,AAGGTTGT,0.0394
11,CACCTTAG,0.141
12,CCTTCCAA,-0.0431
13,GTCAGGAA,0.104
14,CGGTCCAC,-0.225
15,CTTTTTGA,0.115
16,AATGGTGG,-0.00912
17,CCACTTCG,0.0958
18,GGATTGAC,-0.0943
19,ATGCTAGG,-0.0494
20,ATAGGAAC,0.319
21,ACCGGGCT,0.113
22,CATTCCCC,-0.0585
23,AGCATTCG,-0.235

row,Sequence,PBM E-score
1,CAAGCTAC,0.108
2,CAGGATCG,0.154
3,ACGGAAGT,-0.0172
4,ACAAGAAT,0.252
5,ACCTATAG,0.161
6,ATCCCTTA,-0.00764
7,AGAACCAC,0.035
8,ACGGCTGC,-0.014
9,AGTGCTTC,-0.0411
10,CGGCACCA,0.245
11,CCACTTGA,0.138
12,ATTCCGTC,0.0616
13,AAGAAATT,0.0237
14,CGGGACCG,-0.00477
15,ATTTTTGG,0.186
16,CAAGAAAA,0.248
17,GGAAGCTA,0.457
18,CGTGCTGA,-0.14
19,AGCATCCA,0.457
20,TACAGGAA,0.394
